Compounds with a hit are over-represented: about 3.4% of the library has one in this group of screens.
Shn3 3UTR inh: Schnurri-3 reporter inhibition in Clone20 osteoblasts; actives 0.52% (n = 360,000); Clone20 osteoblast Shn3 3'UTR firefly luciferase, 24 h; inhibition, % at 12.5 µM;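 active = mean inhibition of at least 75% with every replicate also reaching 75%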;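 also: 0% = median of neutral control wells and 100% = pilot-screen positive control compound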
HIF-2a block: inhibitors of HIF-2a; 786-0 RCC cells HIF-2a reporter, luciferase luminescence, overnight; AID 624352; actives 0.72% (n = 360,000); inhibition, % at 18.8 µM;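 active = inhibition of the luminescence signal of 40% or more relative to plate controls, in a single-dose primary screen at 18.75 µM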
TWEAK Fn14 block: inhibitors of TWEAK-Fn14 interaction signaling; TWEAK-stimulated Fn14 reporter cells, luciferase luminescence, 8 h; inhibition, % at 10 µM; actives 2% (n = 360,000); in the data active = inhibition above about 50%
LMP1 NFkB inh: reduces LMP1-driven NF-kappaB luciferase signal. LMP1-induced NF-kappaB luciferase reporter cells, luminescence. inhibition, % at 12.5 µM. actives 0.69% (n = 350,000). AID 504558; in the data active = inhibition above about 41%;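 also: 0% = neutral control wells and 100% = reference inhibitor control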
TRPM1 prom inh: MITF TRPM1 promoter inhibition in SK-MEL-5 cells; SK-MEL-5 TRPM1 promoter luciferase, 24 h; inhibition, % at 12.5 µM; actives 0.83% (n = 330,000); AID 488899;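 active = mean inhibition across replicates of 60% or more, whatever share of single replicates reaches that level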
TROY NFkB inh: blocks TROY-dependent signaling in reporter cells. Q293 LMP1-TROYcd NF-kB luciferase reporter, 4 h. inhibition, % at 10 µM. actives 0.98% (n = 360,000);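 active = compounds whose plate-normalised and pattern-corrected inhibition of the luciferase reporter signal at the single screening dose is 50% or more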
Numbers without * were called inactive; x = no result given.

SMILES | Shn3 3UTR inh | HIF-2a block | TWEAK Fn14 block | LMP1 NFkB inh | TRPM1 prom inh | TROY NFkB inh
N/C(=N\OC(=O)c1ccc(Cl)c([N+](=O)[O-])c1)c1ccccn1 | -51.8 | -29.0 | 2.3 | -8.2 | -0.3 | -0.9
O=C(N/C(=C\c1ccc(Br)cc1)C(=O)N1CCOCC1)c1ccc(Br)o1 | -13.3 | 4.9 | -10.3 | -0.7 | 1.3 | 17.8
CC(C)(C)c1cc(C(=O)NNC(=O)Nc2cccc(Cl)c2)n(Cc2ccccc2)n1 | 24.4 | 11.7 | 22.6 | 53.0* | 9.5 | 26.1
COc1ccc(C(=O)O/N=C(\N)c2ccccn2)cc1 | 61.6 | 16.7 | 102.6* | 81.1* | 80.5* | 84.4*
N#Cc1c(NC(=O)c2nc3ncccn3n2)sc2c1CCCCC2 | 14.8 | -24.6 | 70.5* | -5.6 | -16.2 | 2.7
CC(CC1C(C#N)=C(N)SC(N)=C1C#N)c1ccccc1 (stereo unspecified) | -12.2 | 19.2 | -1.7 | 0.4 | 2.4 | 50.4*
CN(C(=O)c1ccc(NC(=O)Cc2ccc(NC(=O)C3CCN(C(=O)C4CC4)CC3)cc2)cc1)C1CCCC1 | -16.0 | 12.8 | -5.9 | -4.5 | -7.0 | -2.4
CCc1c(C(=O)N/N=C/c2ccc(OCc3ccc(F)cc3)c(OC)c2)nnn1-c1nonc1N | 30.3 | -10.3 | 54.9* | -24.9 | -76.5 | 13.6
CCN(CC)C(=O)CSc1nnc2nnc3cc(Cl)ccc3n12 | 10.9 | 12.2 | 0.8 | 1.4 | 72.5* | -2.9
Cc1ccc(-c2cnc(C(O)c3cc(F)cc(Cl)c3)[nH]2)cc1 (stereo unspecified) | 4.9 | -33.1 | -6.1 | x | x | -5.5
CNS(=O)(=O)c1cccc(C(=O)OCC(=O)NC(C)CCc2ccccc2)c1 (stereo unspecified) | -15.4 | -2.8 | -1.8 | 42.1* | 11.4 | -18.2
CCN(CCNC(=O)c1cccc(N2CCCC2=O)c1)c1ccccc1 | -3.5 | -40.4 | 52.1* | -5.5 | -10.4 | 69.6*
CCOC(=O)c1c(C)[nH]c(C)c1C(=O)CSc1nc2ccccc2c(=O)n1-c1ccc(CC)cc1 | 89.8* | -10.8 | 50.4* | 20.1 | 12.4 | 14.5
Cc1noc(C)c1C(=O)Nc1ccc(C#N)cc1 | 0.0 | 17.6 | -6.5 | 7.3 | -13.0 | -6.4
Cc1ccc(NC(=O)[C@H](C)NC(=O)C2CCN(C(=O)[C@@H](N)CC(C)C)CC2)cc1 | -0.7 | -5.7 | 6.1 | -1.5 | 8.6 | -14.4
CC(C)C[C@@H](CN1CCC[C@@H]1CN1C(=O)C(=O)NC[C@@H]1Cc1ccccc1)N1C[C@H](Cc2ccccc2)N(CC2CCCCC2)C(=O)C1=O | x | -65.0 | 15.0 | x | x | 24.4
Cc1cccc2sc(NC(=O)C3CCN(S(=O)(=O)c4cc([N+](=O)[O-])ccc4Cl)CC3)nc12 | 67.0 | -39.2 | 53.7* | 7.9 | 40.3 | 6.4
O=C(NCc1ccc(Cl)c(Cl)c1)c1cc(C2CCCCN2C(=O)OCCF)on1 (stereo unspecified) | 2.0 | 5.9 | 14.5 | x | x | -16.6
CCOCCCNC(=O)Cn1cnc2c(cnn2-c2ccc(C)c(C)c2)c1=O | 0.0 | -10.3 | 108.0* | 3.2 | 8.6 | -1.9
O=C(N1CCN(c2ccccn2)CC1)C(Cl)(Cl)Cl | -15.5 | -59.3 | -17.7 | -2.0 | -15.2 | -31.4
Cc1cccc(C)c1-n1nnnc1C1(C)CCC(=O)N1CCc1ccccc1F (stereo unspecified) | x | -5.5 | 1.9 | x | x | -2.9
Cc1ccc(NC(=O)CNC(=O)CC23CC4CC(CC(C4)C2)C3)c(O)c1 | 3.9 | -0.3 | -9.6 | 1.8 | 8.1 | -13.1
CCN1CCN(c2ccc(S(=O)(=O)N3CCCCC3)cc2NC(=O)c2ccc([N+](=O)[O-])s2)CC1 | 55.0 | 26.8 | 6.0 | 1.0 | 84.9* | 9.9
Cc1ccc(S(=O)(=O)N(C(=O)c2ccncc2)c2ccc3oc4c(c3c2)CCCC4)cc1[N+](=O)[O-] | -5.2 | 12.3 | 29.5 | 9.0 | -5.1 | 54.0*
CC1CCC2(CC1)NC(=O)N(CC(=O)NCc1ccc(Cl)cc1)C2=O (stereo unspecified) | 40.5 | 6.9 | -8.5 | 2.2 | 11.9 | -12.2
SMILES | Shn3 3UTR inh | HIF-2a block | TWEAK Fn14 block | LMP1 NFkB inh | TRPM1 prom inh | TROY NFkB inh
S=C(NCc1ccccn1)NN=Cc1ccccn1 | 81.5 | -76.8 | 45.4 | 61.0* | 69.9* | 26.6
COCCn1c(C)cc(C(=O)CSc2nnnn2C2CCCC2)c1C | 34.2 | -63.5 | 74.9* | 69.7* | 0.6 | 14.2
COc1ccc(C(=O)NNC(=O)c2ccccn2)cc1 | 65.5 | 82.6* | 102.2* | -15.1 | 85.4* | 87.0*
CCN1CCN(S(=O)(=O)c2ccc(Cl)c(C(=O)N(C)Cc3ccco3)c2)CC1 | -28.9 | 18.0 | -6.0 | -3.1 | -7.3 | -2.7
Oc1ccccc1-c1nc(NCc2ccccc2)c2ccccc2n1 | 9.1 | -11.5 | -7.4 | -16.5 | 2.9 | 12.6
CC(=O)c1ccc(NC(=O)Nc2ccc(S(=O)(=O)N3CCCC3)cc2)cc1 | 28.9 | -2.5 | -17.6 | 0.1 | 4.0 | -23.4
CN1C2=CC=CC=CC2=[N+](C)C12C=CC(=[N+]([O-])[O-])C=C2[N+](=O)[O-] (stereo unspecified) | 9.2 | -2.9 | 1.6 | 9.9 | 13.1 | 11.8
CCCCNS(=O)(=O)c1ccc2nc(SCC(=O)Nc3sccc3C#N)[nH]c2c1 | 22.6 | 10.2 | -6.1 | 15.1 | 29.4 | 70.6*
CCCCC1CCC(C(=O)OCC(=O)N(CCOC)c2c(N)n(Cc3ccccc3)c(=O)[nH]c2=O)CC1 (stereo unspecified) | 0.6 | 5.0 | -4.3 | 1.6 | -1.9 | 3.4
CCN1CCN(c2ccc(S(=O)(=O)N3CCCCC3)cc2NC(=O)/C=C/c2ccc(Cl)cc2)CC1 | -23.2 | -1.6 | -22.0 | -0.4 | 89.1* | 1.1
CC(=O)NC(c1ccc(F)c(F)c1)c1nc(-c2cnc3ccccc3c2)cs1 (stereo unspecified) | -39.5 | -128.9 | -16.2 | x | x | -43.6
COc1ccc(Nc2oc(COc3ccc(OC)cc3)nc2C#N)cc1 | 16.7 | 34.3 | 85.7* | 32.9 | 24.1 | 9.1
CCNc1c(NS(=O)(=O)c2ccc(Cl)s2)c(=O)oc2ccccc12 | 1.0 | 9.8 | 44.1 | 5.0 | -10.9 | -11.4
COc1ccc(-c2cnc(C(O)c3ccc(-c4ccccc4)cc3)[nH]2)cc1 (stereo unspecified) | 5.5 | 2.0 | -32.5 | x | x | 4.0
Cc1c(NC(=O)c2cc3c(s2)-c2ccccc2OC3)cccc1[N+](=O)[O-] | -6.3 | -96.1 | 62.0* | 4.6 | -17.1 | 44.1
Cn1c(N)nc(N)c(NC=O)c1=O | -4.3 | 5.1 | -15.1 | x | x | 3.2
CN(Cc1ccccc1)C1=CC(=[N+]2CCCC2)CC(C)(C)C1 | 87.8* | 7.2 | 40.8 | 15.2 | 77.2* | 46.2
CCNC(=O)C1(C)CCN(Cc2noc(-c3c(C)noc3C)n2)C1 (stereo unspecified) | 4.4 | 1.7 | 21.1 | x | x | -7.0
O=C(NC1CC1)c1cc(-c2ccc(Br)cc2)nc2ccccc12 | 3.9 | -51.8 | -14.4 | 42.4* | -3.7 | -13.1
COc1cc(/C=C2\SC(=S)N(CC(=O)NC3=NCCS3)C2=O)cc(OC)c1OC | 10.2 | 13.0 | -3.3 | -0.4 | 6.4 | 11.9
COc1cc(/C=C2/SC(=O)NC2=O)ccc1Oc1ccc([N+](=O)[O-])cc1[N+](=O)[O-] | -15.2 | -16.6 | 55.6* | 2.8 | -1.7 | 53.7*
